# Sm TGR inh: inhibitors of Schistosoma mansoni thioredoxin glutathione reductase. Q962Y6. purified TGR, DTNB reduction, TNB absorbance 405 nm. Potency, µM (series often up to 114 µM), for inactives: at the highest dose activity change, negative = inhibition, usual class: inhibitors. hit rate 3% among 360,000. AID 485364; note: potency is the fitted concentration of half-maximal effect; nearly all actives have a fitted effect of over 60% in size
#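 TGR 20 nM + NADPH 100 uM (dispensed conc.), cpd preinc 15 min RT; start with NADPH (500 uM addition) then DTNB (15 mM addition). Kinetic TNB absorbance, 405 nm filter. Four-parameter Hill fit across titration.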
# Pf growth 48h: P. falciparum growth inhibition at 48 hours (one generation) | AID 504832 | P. falciparum luciferase growth in erythrocytes, 48 h | hit rate 5.9% among 310,000 | Potency, µM (doses to about 28.7 µM), for the others: top-dose activity change, negative = inhibition, hits mostly inhibitors; note: potency is the fitted concentration of half-maximal effect
#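 Luciferase-expressing parasites in RBCs, 2% Hct / 0.1% parasitemia final; RPMI 1640 + 0.5% Albumax; 37 C, 5% CO2, one generation; luminescence read-out, lower signal = inhibition.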
# Pf growth 96h: P. falciparum growth inhibition at 96 hour, primary screen for plastid delayed-death inhibitors | hit rate 6.9% among 320,000 | P. falciparum luciferase reporter growth, 96 h | AID 504834 | Potency, µM (titrated, usually from 28.7 µM), without a hit: at the highest dose activity change, negative = inhibition, usual class: inhibitors; note: potency is the fitted concentration of half-maximal effect
#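 Luminescence readout: decreased luciferase signal marks inhibited growth of reporter-expressing P. falciparum in infected red cells (2% hematocrit, 0.05% parasitemia final), exposed to compound two generations (96 h, 37 C, 5% CO2).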
# HCMV antiviral: blocks human cytomegalovirus replication. HFF cells, HCMV-luciferase reporter, 72 h; active compounds read low. activity change, negative = inhibition, % at 57.5 µM. hit rate 4.5% among 410,000. AID 1259415; in the data active = activity change below about -60%; inconclusive = no clear call, values can overlap the other calls; inactive = above about -39%
#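 Compounds were evaluated in HFFs infected with an HCMV luciferase reporter virus (MOI 1 PFU/cell). Luciferase in lysates collected 72 h post infection served as the replication measure.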
# Giardia FBPA inh: Giardia lamblia aldolase inhibition. Potency, µM (series often up to 59.6 µM), without a hit: at the top dose activity, negative = inhibition, hits mostly inhibitors. hit rate 0.71% among 290,000. purified Giardia FBPA. AID 2451; note: potency is the fitted concentration of half-maximal effect; nearly all actives have a fitted effect of over 55% in size
# Target sequence (A8B2U2 whole entry, looked up): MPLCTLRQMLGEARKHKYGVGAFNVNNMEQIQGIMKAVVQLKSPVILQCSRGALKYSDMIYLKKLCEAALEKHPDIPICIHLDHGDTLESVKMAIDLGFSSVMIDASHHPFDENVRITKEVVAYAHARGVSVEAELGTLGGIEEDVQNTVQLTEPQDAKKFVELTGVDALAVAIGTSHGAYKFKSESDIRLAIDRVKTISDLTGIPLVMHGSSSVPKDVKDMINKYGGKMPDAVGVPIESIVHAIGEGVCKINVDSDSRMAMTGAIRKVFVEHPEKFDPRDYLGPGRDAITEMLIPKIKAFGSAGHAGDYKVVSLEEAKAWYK
#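 Giardia FBPA (40 nM reagent) was preincubated 10 min at RT with compound (up to 57.5 uM final), then substrate plus GAPDH/TPI/NAD/arsenate coupling system with diaphorase/resazurin was added; resorufin fluorescence (525/598 nm) was read after 20 min.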
# * = called active by the depositor; i = inactive; ? = inconclusive; / = not tested or not shown; ! = not confirmed by another sample; [ ] = another dose, or the depositor's remark. An excerpt weighted towards active compounds, which were near 14% of everything screened. Unless noted, calls come from the whole dose curve; as a rule, active = well fitted curve in the direction sought with a large enough effect; inconclusive = small, poorly fitted or top-dose-only effect, or another doubt; inactive = no such curve, though single readings can be large; an effect the other way counts as inactive or inconclusive. % is set by controls: 0 for no effect and ±100 for the full control effect.
SMILES,Sm TGR inh,Pf growth 48h,Pf growth 96h,HCMV antiviral,Giardia FBPA inh
COc1ccc(OC)c(-c2nc(C(N)=O)c3[nH]c(=O)n(-c4ccc(F)cc4)c3n2)c1,-33%,/,-8%,43,-7%
Clc1cccc(CNc2cc(-c3ccccc3)nc3nncn23)c1,-1%,/,/,-62*,/
COc1ccc(C2=NN(CC(=O)Nc3ccccc3C)C(=O)CC2)cc1,5%,4.1µM*,?,27,1%
CCCN1CCN(CCCNC(=O)c2ccc3nc(N4CCCCC4)sc3c2)CC1,-12%,3%,?,76,-11%
CCCCCCC(=O)N1C/C=C\C(c2ccc(OC)cc2)N(Cc2ccc(F)cc2)C(=O)[C@H]1Cc1ccccc1 (some centres undefined),-29%,9.3µM*,7.4µM*,-93*,-3%
CCN(CC)c1ncnc2c1[nH]c1ccccc12,6%,4.1µM*,/,?,-6%
C/C(=N/NC(=O)Cc1cccn1C)c1ccccc1,6%,?,28%,41,/
O=C(O)CC(NC(=O)C(c1ccccc1)c1ccccc1)c1ccc(F)cc1 (centres undefined),6%,9%,-28%,?,11%
CCc1cccc2c1NC(=O)[C@]21[C@@H]2C(=O)N(Cc3ccccc3)C(=O)[C@@H]2[C@@H]2CCCN21,?,9.3µM*,-2%[5.75 µM],-22,-4%
Cc1ccc2[nH]c(C(=O)NN=C3CCCCC3)c(-c3ccccc3)c2c1,9%,?,9.3µM*,?,-4%
COc1ccc(CCNC(=S)Nc2ccccc2)cc1,-22%,10µM*,?,-35,-17%
Cc1ccccc1C(=O)N[C@H](C(=O)N1CCC[C@H]1C(=O)NCc1ccccc1)c1ccccc1,/,/,/,35,/
CCCC(=NCc1ccccc1)C1=C(O)C(C(=O)OC)C(C)(C)CC1=O (centres undefined),4%,/,?,-28,2%
CC(C)c1cccc(C(C)C)c1OCCn1ccnc1,0%,13µM*,-26%,-17,-6%
CCOc1cc(/C=N/NC(=O)C(=O)NCCCOC(C)C)cc(Br)c1O,-14%,7%,28%,19,1%
CC(N)C(=O)NC(C(=O)N1CCCC1C(=O)NC(c1ccccc1)c1ccccc1)C(C)C (centres undefined),-3%,32%,-13%,-18,/
O=C(CC1S/C(=N\S(=O)(=O)c2ccc(F)cc2)N(c2ccccc2)C1=O)Nc1ccccc1 (centres undefined),-13%,-8%,38%,-6,-5%
O=C(C1=C[C@@H](c2coc3ccccc3c2=O)C[C@@H](OCc2ccc(CO)cc2)O1)N1CCN(Cc2ccc3c(c2)OCO3)CC1,5%,?,?,-14,-3%
CCC1CCCCN1CCCNC(=O)c1cn(CC)c2ccc(S(=O)(=O)N(C)C3CCCCC3)cc2c1=O (centres undefined),6%,?,?,-69*!,/
COc1ccc(OCCNC(=S)Nc2cccc3ccccc23)cc1,3%,?,?,-84*,-2%
O=C1C(Cc2ccc(Br)cc2)SC(=Nc2ccccc2)N1c1ccccc1 (centres undefined),10%,13µM*,?,-9,1%
CCOc1ccc(-n2c(=O)c3ccccc3c3ccccc3c2=O)cc1,5%,-31%,5%,56,-13%
CCNC(=O)C1CCCN(C(=O)c2cccs2)CC1 (centres undefined),/,/,/,-8,/
Cc1cc(C)cc(NC(=O)/C=C/c2ccc([N+](=O)[O-])s2)c1,0%,?,?,-92*,4%
O=C(NCc1ccco1)c1ccc(CNc2c(N3CCCCC3)c(=O)c2=O)cc1,0%,6%,10µM*,27,-3%
SMILES,Sm TGR inh,Pf growth 48h,Pf growth 96h,HCMV antiviral,Giardia FBPA inh
CCOC(=O)C1=CN(CC)S(=O)(=O)NC1c1ccc2ccccc2c1 (centres undefined),/,/,/,-6,/
Cn1c(=O)c(C(=O)c2ccc(S(C)(=O)=O)c(Cl)c2Cl)c(O)c2ccccc21,/,/,/,57,/
C/C(=N\NC(=O)Cc1cccn1C)c1ccco1,40µM*,18%,41%,12,-11%
O=C(CN1C(=O)/C(=C\c2ccccc2Cl)Oc2ccccc21)NCc1cccnc1,-2%,-13%,-37%,17,-3%
CC(C)=N/N=C(/c1ccc([N+](=O)[O-])cc1)C12CN3CN(CN(C3)C1)C2,-6%,0%,13µM*,-39,-8%
Cc1ccc(-c2nc(NC(=O)c3nn(C)cc3[N+](=O)[O-])sc2C)cc1C,-8%,-7%,/,-107*,0%
Cc1cc(F)ccc1NC(=O)CCS(=O)(=O)c1cc2c(cc1C)NC(=O)CO2,-13%,/,/,-105*,/
CCOC(=O)C1=C(C)NC(=O)CC1c1cc2c(cc1Br)OCO2 (centres undefined),-21%,-22%,68%,-40,-3%
CCCN(CCC)CCCNC(=O)c1cn(CC)c2ccc(S(=O)(=O)N(C)C3CCCCC3)cc2c1=O,-18%,9.3µM*,10µM*,-82*!,-11%
C[C@H]1O[C@@H](O[C@H]2[C@@H](O)C[C@H](O[C@H]3[C@@H](O)C[C@H](O[C@H]4CC[C@@]5(C)[C@H](CC[C@@H]6[C@@H]5C[C@@H](O)[C@]5(C)[C@@H](C7=CC(=O)OC7)CC[C@]65O)C4)O[C@@H]3C)O[C@@H]2C)C[C@H](O)[C@@H]1O,31%,?,7.6µM*!,-100*,7%
CCC(=O)Nc1cc2nn(-c3ccc(C)cc3)nc2cc1C,-2%,i,?,-66*!,4%
Cc1cccn2c(=O)c3cc(C#N)c(=NC(=O)c4ccccc4)n(Cc4ccco4)c3nc12,/,/,/,1,/
O=C(c1ccc([N+](=O)[O-])cc1)N1CCN(C2=NS(=O)(=O)c3ccccc32)CC1,9%,2%,28%,-5,4%
COc1cc(C2C(C#N)=C(N)OC3=C2C(=O)CCC3)ccc1OC(=O)N1CCOCC1 (centres undefined),-12%,-1%,0%,-27,-6%
Cc1ccc2c(=O)cc(C(=O)Nc3sc4c(c3C(=O)NCc3ccco3)CCC4)oc2c1,-1%,/,/,-3,/
CC(C)c1ccc(NC(=O)Nc2nc(C(N)C3CCCCC3)cs2)cc1 (centres undefined),/,/,/,-101*,/
Cc1cc(C)cc(NC(=O)CNS(=O)(=O)c2ccc3nc(C)sc3c2)c1,-11%,/,/,?,/
COc1ccc(CCn2c(=N)c(C(=O)NCC3CCCO3)cc3c(=O)n4ccccc4nc32)cc1 (centres undefined),-12%,4.7µM*,4.7µM*,-112*,/
Cc1cc2c(cc1C)C(c1ccsc1)CC(=O)N2 (centres undefined),6%,95%,4.7µM*,-11,13%
Cc1ccc(N(C(=O)c2snc(C(N)=O)c2N)C(C(=O)NCC2CCCO2)c2ccc3ncccc3c2)cc1 (centres undefined),-9%,?,2%,-20,-1%
Cc1ccc(-n2ncc3c2CC(C)(C)CC3NC(=O)CCc2ccncc2)cc1 (centres undefined),0%,2%,?,-24,0%
O=C(CCN1C(=O)C2CCCCC2C1=O)N1CCN(S(=O)(=O)c2c(F)cccc2F)CC1 (centres undefined),5%,-13%,-13%,-17,/
